An excerpt weighted towards active compounds, which were near 13% of everything screened.
WT yeast gro inh: growth inhibition of WT strain, primary screen, mitochondrial fusion inhibitor project, WT and mutant strains, chemical genetic; mitochondrial fusion phenotypic screen; inhibition, % at 10 µM; actives 2.1% (n = 190,000); in the data active means inhibition above about 58%; tested in S. cerevisiae
L major viab: Leishmania major promastigote growth inhibition, primary screen. Leishmania major promastigotes, resazurin fluorescence viability. inhibition, % at 10 µM. actives 9% (n = 200,000). AID 1063, 2008; in the data active means inhibition above about 50%;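 further: promastigotes grown with compound for 44 hours at 28 °C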
RAM inhibit: inhibitors of the yeast RAM network, primary screen, dse1pr::URA3 reporter, 5-FOA selection. AID 868, 2007. actives 1.8% (n = 190,000). S. cerevisiae dse1pr::URA3 reporter, 5-FOA growth OD615, 2 d; analog-sensitive cbk1-as2 kinase mutant strain. inhibition, % at 50 µM;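 active means inhibition above a set limit, 3 SD over mean compound inhibition, cut at about 8.4% in these data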;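 further: 0% = DMSO-only wells with no growth and 100% = 10 µM 1-NA-PP1 full growth; inhibition rescues growth on 5-FOA so higher OD means more RAM inhibition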
CHOP inhibitor: inhibitors of CHOP promoter induction, primary screen, cell-based, unfolded protein response, luciferase reporter. CHO-K1 CHOP-promoter luciferase, tunicamycin-induced, 15-18 h. inhibition, % at 10 µM. actives 3.8% (n = 220,000);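 active means compounds that reduced the stress-induced luciferase reporter signal by more than about 70% of percent inhibition, limit read from the data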;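 further: 0% = tunicamycin plus vehicle and 100% = wells without tunicamycin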
Starred values were filed as active, the others as inactive; . = not tested or not shown.

SMILES	WT yeast gro inh	L major viab	RAM inhibit	CHOP inhibitor
COc1cc(/C=C2/CCC/C(=C\c3cc(O)c(OC)c(Cl)c3)C2=O)cc(Cl)c1O	.	91.3*	7.7	79.7*
CN(C)c1ccc(NC(=O)C(=O)NCCOc2ccccc2)cc1	-4.7	-1.9	2.2	70.2*
CCOC(=O)c1c(N)sc(C(=O)Nc2ccccc2F)c1C	35.0	23.9	4.3	-18.7
COC(=O)c1ccc(C(=O)OC)c(NC(=S)N2CCN(c3cccc(Cl)c3)CC2)c1	23.5	73.6*	3.2	26.5
CCn1c(-c2ccccc2)csc1=Nc1ccc(S(=O)(=O)O)cc1	-6.9	54.8*	0.4	19.2
COc1ccc(Cl)cc1N(CC(=O)Nc1cccc(SC)c1)S(C)(=O)=O	-25.2	61.5*	1.1	17.0
COCc1ccc(O)c2ncccc12	4.2	100.2*	1.8	82.1*
Cc1ccc(C2(c3ccc(C)cc3)CC2C(=O)NCc2cccnc2)cc1 (stereo not given)	-4.3	20.4	1.1	21.4
CC(=O)c1ccc(N2CCN(C(=S)Nc3cccc(Cl)c3)CC2)cc1	8.1	56.6*	4.1	44.2
CCn1nc(C)c(CN2CCc3c([nH]c4ccccc34)C2c2ccc(F)c(OC)c2)c1C (stereo not given)	34.0	74.2*	1.4	29.1
O=C(CCn1c(=O)c2ccccc2n(Cc2cc(=O)n3ccccc3n2)c1=O)NCc1ccco1	1.3	-3.7	10.9*	2.5
CCC1CCc2c(sc(N)c2C(N)=O)C1 (stereo not given)	13.0	6.5	0.7	25.3
CN(C)CCCNC(=O)C(=O)NCC1CCCO1 (stereo not given)	-15.9	-10.3	-0.4	-0.2
Cc1cccc(NS(=O)(=O)c2ccc3c(c2)Cc2cc(S(=O)(=O)Nc4cccc(C)c4C)ccc2-3)c1C	-0.7	33.3	8.0	50.7
O=C(/C=C/c1cccc(OCc2ccccc2)c1)c1cccnc1	-12.2	99.7*	8.0	-45.1
O=C(Cc1csc(Nc2nc(=S)[nH]c3ccccc23)n1)NCc1ccc(Cl)cc1	2.9	47.6	1.1	-18.0
COc1ccc(NC(=O)CCc2nc3ccccc3[nH]2)cc1	-10.7	0.1	1.0	0.8
O=C(CN1CCN(S(=O)(=O)c2ccccc2)CC1)Nc1cccc(C(F)(F)F)c1	-14.7	12.0	0.7	79.5*
COCCNC(=O)C(c1cccnc1)N(Cc1ccc(C)cc1)C(=O)Cn1nnc2ccccc21 (stereo not given)	-10.6	4.0	0.3	-6.8
O=C(CS(=O)(=O)Cc1ccccc1)Nc1ccc(S(=O)(=O)N2CCCCCC2)cc1	-2.6	51.9*	3.2	49.3
O=C(/C=C/c1ccccc1O)c1ccc(Cl)cc1	48.0	99.9*	-0.4	33.7
COc1ccccc1NCC(=O)n1nc(C)cc1C	4.2	-1.8	1.2	9.4
Cc1cc(C)cc(C(=O)N2CC(C)SC2=Nc2cccc(S(=O)(=O)N(C)C)c2)c1 (stereo not given)	-6.2	98.0*	0.2	8.4
CC(C)Cn1c(C(C)C)nc([N+](=O)[O-])c1S(=O)(=O)c1ccc(F)cc1	-0.1	95.6*	4.5	-33.3
CCOc1ccc(S(=O)(=O)N2CCN(C(=O)c3cc4c(s3)CCCC4)CC2)cc1	62.7*	77.6*	4.1	47.3
SMILES	WT yeast gro inh	L major viab	RAM inhibit	CHOP inhibitor
O=C(O)CCSCCCN1C(=O)c2cccc3cccc(c23)C1=O	-2.1	-4.3	-0.6	20.0
CC/C(=N\NC(=O)C(N)=O)c1ccccc1O	13.7	-5.6	1.0	13.5
Cc1noc(NS(=O)(=O)c2ccc(NC(=O)C(CC(C)C)N3C(=O)c4ccccc4C3=O)cc2)c1C (stereo not given)	.	.	.	-1.1
CCCCCCNc1nc(-c2ccc(OC)cc2)c(CCC(=O)O)s1	5.8	-0.7	1.5	0.5
Cc1cc(C)c(OCCCCN(C)C)c(Br)c1	7.7	84.8*	0.7	2.2
CC1CCN(S(=O)(=O)c2ccc(Br)s2)CC1	2.2	4.6	-0.1	75.0*
Cc1ccc(NC(=O)c2sc3nc(C)nc(N4CCN(c5ccccn5)CC4)c3c2C)c(C)c1	37.7	30.4	-0.1	4.5
O=S(=O)(NNc1ccc(Cl)nn1)c1ccc(F)cc1	-3.6	91.2*	2.0	-10.0
COc1ccc(-c2nn3c(-c4ccco4)nnc3s2)cc1OC	-1.5	88.4*	5.2	32.5
CCc1cc(-c2n[nH]c(=S)n2Cc2ccccc2)cs1	64.8*	-9.4	3.1	-20.9

High-throughput results from PubChem.
